Columns and labels:
Assay in all cases: DAPPL (digital affinity profiling via proximity ligation, sequencing); 10 mM Tris-HCl pH 7.5, 50 mM NaCl, 1 mM DTT, 4% glycerol, room temperature, 30 min; GST-TFs on glutathione beads, 16-mer random dsDNA library, 0.1% formaldehyde crosslink after washing; high values mean tight binding
Conditions in all cases: protein: recombinant; tags: N-terminal GST; dsDNA, one strand shown
FLI1 = target: T1, FLI1 (Homo sapiens, UniProt Q01543 1-452)
T1 sequence: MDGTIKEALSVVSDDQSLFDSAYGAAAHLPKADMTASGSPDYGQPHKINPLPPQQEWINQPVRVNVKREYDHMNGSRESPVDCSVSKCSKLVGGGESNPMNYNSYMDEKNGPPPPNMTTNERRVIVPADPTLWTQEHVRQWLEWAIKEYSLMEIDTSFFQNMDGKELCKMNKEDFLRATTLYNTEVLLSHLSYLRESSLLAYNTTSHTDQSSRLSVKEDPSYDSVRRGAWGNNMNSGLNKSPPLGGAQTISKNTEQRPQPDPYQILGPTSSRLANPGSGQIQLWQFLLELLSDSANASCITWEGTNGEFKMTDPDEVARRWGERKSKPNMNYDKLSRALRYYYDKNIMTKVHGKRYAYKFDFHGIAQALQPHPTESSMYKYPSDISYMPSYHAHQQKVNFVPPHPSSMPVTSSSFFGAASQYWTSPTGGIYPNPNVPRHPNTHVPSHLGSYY
Outline: (§1)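 Each value of binding signal is a hexamer's read frequency for a factor divided by the same hexamer's frequency in the tag-only sample. Barcoded, bead-captured GST fusions of human transcription factors made in yeast were pooled with that sample and incubated with 200 nmole of a random double-stranded 16-mer DNA library in Tris/NaCl/DTT/glycerol buffer at room temperature for 30 min. Washing, 0.1% formaldehyde crosslinking, proximity ligation, PCR and Illumina NextSeq500 sequencing followed.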

ELK1 = target: T2, ELK1 (Homo sapiens, UniProt P19419 1-428)
T2 sequence: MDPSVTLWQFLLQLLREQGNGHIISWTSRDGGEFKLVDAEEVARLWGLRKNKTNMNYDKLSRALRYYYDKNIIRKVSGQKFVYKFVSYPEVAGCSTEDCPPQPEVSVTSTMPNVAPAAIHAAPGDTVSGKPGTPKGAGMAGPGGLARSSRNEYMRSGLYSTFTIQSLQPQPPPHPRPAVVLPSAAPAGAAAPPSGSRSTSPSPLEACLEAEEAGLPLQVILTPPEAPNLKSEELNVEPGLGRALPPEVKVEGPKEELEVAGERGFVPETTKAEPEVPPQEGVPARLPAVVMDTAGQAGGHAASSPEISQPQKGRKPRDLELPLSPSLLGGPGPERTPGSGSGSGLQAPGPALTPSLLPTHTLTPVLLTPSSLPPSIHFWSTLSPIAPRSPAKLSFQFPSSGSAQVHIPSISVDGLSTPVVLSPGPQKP
Outline: as §1

GABPA = target: T3, GABPA (Homo sapiens, UniProt Q06546 1-454)
T3 sequence: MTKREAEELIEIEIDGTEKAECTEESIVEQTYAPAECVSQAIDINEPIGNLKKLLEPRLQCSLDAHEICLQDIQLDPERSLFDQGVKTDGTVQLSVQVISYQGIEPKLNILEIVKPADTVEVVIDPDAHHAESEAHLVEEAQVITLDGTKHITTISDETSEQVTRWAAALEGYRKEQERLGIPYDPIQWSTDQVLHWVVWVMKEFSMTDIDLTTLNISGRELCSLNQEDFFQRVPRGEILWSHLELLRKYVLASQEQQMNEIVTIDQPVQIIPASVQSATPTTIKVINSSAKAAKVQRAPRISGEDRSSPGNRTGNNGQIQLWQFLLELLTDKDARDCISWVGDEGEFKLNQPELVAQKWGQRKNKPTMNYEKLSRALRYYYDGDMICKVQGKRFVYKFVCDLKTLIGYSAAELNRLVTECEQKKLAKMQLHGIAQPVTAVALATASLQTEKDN
Outline: as §1

ERG = target: T4, ERG (Homo sapiens, UniProt P11308 1-479)
T4 sequence: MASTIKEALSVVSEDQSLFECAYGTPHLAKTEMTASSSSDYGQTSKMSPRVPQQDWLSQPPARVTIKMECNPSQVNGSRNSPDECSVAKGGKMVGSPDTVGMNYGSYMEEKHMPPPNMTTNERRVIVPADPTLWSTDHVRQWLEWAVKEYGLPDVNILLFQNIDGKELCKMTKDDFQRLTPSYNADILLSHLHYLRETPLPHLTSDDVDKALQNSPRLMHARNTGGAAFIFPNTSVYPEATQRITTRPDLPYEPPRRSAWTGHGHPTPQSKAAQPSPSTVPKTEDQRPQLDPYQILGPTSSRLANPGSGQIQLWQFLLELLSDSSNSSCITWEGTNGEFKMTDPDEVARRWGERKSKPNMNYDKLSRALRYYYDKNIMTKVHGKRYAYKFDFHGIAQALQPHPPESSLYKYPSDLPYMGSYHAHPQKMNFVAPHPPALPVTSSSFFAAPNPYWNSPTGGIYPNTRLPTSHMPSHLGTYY
Outline: as §1

ELF1 = ELF1 (Homo sapiens, UniProt P32519 1-619)
Chain of ELF1 (P32519 whole entry): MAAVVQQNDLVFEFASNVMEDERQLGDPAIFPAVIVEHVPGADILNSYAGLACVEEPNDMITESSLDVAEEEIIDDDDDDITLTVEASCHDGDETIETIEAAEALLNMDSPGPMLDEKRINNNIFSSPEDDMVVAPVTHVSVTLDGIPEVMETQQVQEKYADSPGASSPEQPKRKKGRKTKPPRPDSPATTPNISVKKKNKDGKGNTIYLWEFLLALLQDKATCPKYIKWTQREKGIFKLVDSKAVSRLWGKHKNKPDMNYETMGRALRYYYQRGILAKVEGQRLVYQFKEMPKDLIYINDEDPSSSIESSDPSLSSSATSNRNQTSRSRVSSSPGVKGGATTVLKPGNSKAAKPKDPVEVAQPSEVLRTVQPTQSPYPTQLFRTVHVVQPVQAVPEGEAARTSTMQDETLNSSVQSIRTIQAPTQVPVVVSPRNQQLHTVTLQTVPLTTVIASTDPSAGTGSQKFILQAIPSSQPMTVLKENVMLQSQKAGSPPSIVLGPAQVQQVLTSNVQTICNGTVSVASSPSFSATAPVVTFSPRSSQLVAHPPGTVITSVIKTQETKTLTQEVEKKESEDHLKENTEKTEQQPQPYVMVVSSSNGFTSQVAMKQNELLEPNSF
Outline: as §1

EHF = target: T5, EHF (Homo sapiens, UniProt Q9NZC4 1-300)
T5 sequence: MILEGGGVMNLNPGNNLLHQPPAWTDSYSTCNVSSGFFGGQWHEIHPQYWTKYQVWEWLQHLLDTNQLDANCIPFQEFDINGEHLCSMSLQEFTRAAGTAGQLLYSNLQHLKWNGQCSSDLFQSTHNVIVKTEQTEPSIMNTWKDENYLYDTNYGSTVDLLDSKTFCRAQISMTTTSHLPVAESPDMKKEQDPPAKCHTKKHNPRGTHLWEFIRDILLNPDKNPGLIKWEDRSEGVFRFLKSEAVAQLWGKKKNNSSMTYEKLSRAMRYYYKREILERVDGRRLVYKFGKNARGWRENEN
Outline: as §1

SPI1 = SPI1 (Homo sapiens, UniProt P17947 1-270)
Outline: as §1

SPIB = SPIB (Homo sapiens, UniProt Q01892 1-262)
Chain of SPIB (Q01892 whole entry): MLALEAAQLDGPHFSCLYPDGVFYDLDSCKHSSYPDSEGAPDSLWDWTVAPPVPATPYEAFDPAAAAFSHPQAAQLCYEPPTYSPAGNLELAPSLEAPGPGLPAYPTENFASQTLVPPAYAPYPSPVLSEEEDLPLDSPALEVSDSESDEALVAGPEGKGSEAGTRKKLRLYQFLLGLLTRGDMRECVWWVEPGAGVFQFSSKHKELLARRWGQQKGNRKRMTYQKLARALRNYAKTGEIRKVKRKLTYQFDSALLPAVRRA
Outline: as §1

ELK3 = target: T6, ELK3 (Homo sapiens, UniProt P41970 1-407)
T6 sequence: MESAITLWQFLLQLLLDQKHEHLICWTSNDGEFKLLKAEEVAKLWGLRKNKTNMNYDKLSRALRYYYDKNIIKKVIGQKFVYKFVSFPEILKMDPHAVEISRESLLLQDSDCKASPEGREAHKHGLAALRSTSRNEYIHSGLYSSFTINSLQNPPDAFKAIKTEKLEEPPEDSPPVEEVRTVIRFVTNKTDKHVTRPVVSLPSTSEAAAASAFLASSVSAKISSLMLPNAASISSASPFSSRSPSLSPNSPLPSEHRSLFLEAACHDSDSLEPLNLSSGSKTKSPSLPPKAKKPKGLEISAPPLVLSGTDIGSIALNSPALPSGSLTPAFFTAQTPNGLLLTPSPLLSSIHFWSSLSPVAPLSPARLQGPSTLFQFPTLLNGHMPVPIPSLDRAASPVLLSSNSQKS
Outline: as §1

Sequence	binding signal (FLI1)	binding signal (ELK1)	binding signal (GABPA)	binding signal (ERG)	binding signal (ELF1)	binding signal (EHF)	binding signal (SPI1)	binding signal (SPIB)	binding signal (ELK3)
ATCTTC	1.68 fold enrichment (6-mer frequency, TF over GST control)	1.52 fold enrichment (6-mer frequency, TF over GST control)	1.48 fold enrichment (6-mer frequency, TF over GST control)	1.51 fold enrichment (6-mer frequency, TF over GST control)	1.64 fold enrichment (6-mer frequency, TF over GST control)	1.46 fold enrichment (6-mer frequency, TF over GST control)	1.52 fold enrichment (6-mer frequency, TF over GST control)	1.6 fold enrichment (6-mer frequency, TF over GST control)	1.59 fold enrichment (6-mer frequency, TF over GST control)
TCTCGT	1.34 fold enrichment (6-mer frequency, TF over GST control)	1.11 fold enrichment (6-mer frequency, TF over GST control)	1.15 fold enrichment (6-mer frequency, TF over GST control)	1.11 fold enrichment (6-mer frequency, TF over GST control)	1.24 fold enrichment (6-mer frequency, TF over GST control)	1.22 fold enrichment (6-mer frequency, TF over GST control)	1.24 fold enrichment (6-mer frequency, TF over GST control)	1.3 fold enrichment (6-mer frequency, TF over GST control)	1.19 fold enrichment (6-mer frequency, TF over GST control)
TCTCCA	1.52 fold enrichment (6-mer frequency, TF over GST control)	1.46 fold enrichment (6-mer frequency, TF over GST control)	1.56 fold enrichment (6-mer frequency, TF over GST control)	1.37 fold enrichment (6-mer frequency, TF over GST control)	1.43 fold enrichment (6-mer frequency, TF over GST control)	1.55 fold enrichment (6-mer frequency, TF over GST control)	1.57 fold enrichment (6-mer frequency, TF over GST control)	1.44 fold enrichment (6-mer frequency, TF over GST control)	1.59 fold enrichment (6-mer frequency, TF over GST control)
CTCTAT	1.09 fold enrichment (6-mer frequency, TF over GST control)	1.22 fold enrichment (6-mer frequency, TF over GST control)	1.2 fold enrichment (6-mer frequency, TF over GST control)	1.17 fold enrichment (6-mer frequency, TF over GST control)	1.22 fold enrichment (6-mer frequency, TF over GST control)	1.09 fold enrichment (6-mer frequency, TF over GST control)	1.16 fold enrichment (6-mer frequency, TF over GST control)	1.17 fold enrichment (6-mer frequency, TF over GST control)	1.11 fold enrichment (6-mer frequency, TF over GST control)
AAAAGC	1.16 fold enrichment (6-mer frequency, TF over GST control)	1.13 fold enrichment (6-mer frequency, TF over GST control)	1.14 fold enrichment (6-mer frequency, TF over GST control)	1.24 fold enrichment (6-mer frequency, TF over GST control)	1.2 fold enrichment (6-mer frequency, TF over GST control)	1.14 fold enrichment (6-mer frequency, TF over GST control)	1.55 fold enrichment (6-mer frequency, TF over GST control)	1.23 fold enrichment (6-mer frequency, TF over GST control)	1.15 fold enrichment (6-mer frequency, TF over GST control)
ACGAAA	1.2 fold enrichment (6-mer frequency, TF over GST control)	1.12 fold enrichment (6-mer frequency, TF over GST control)	1.15 fold enrichment (6-mer frequency, TF over GST control)	1.14 fold enrichment (6-mer frequency, TF over GST control)	1.13 fold enrichment (6-mer frequency, TF over GST control)	1.19 fold enrichment (6-mer frequency, TF over GST control)	1.14 fold enrichment (6-mer frequency, TF over GST control)	1.16 fold enrichment (6-mer frequency, TF over GST control)	1.07 fold enrichment (6-mer frequency, TF over GST control)
TCTAAG	1.22 fold enrichment (6-mer frequency, TF over GST control)	1.19 fold enrichment (6-mer frequency, TF over GST control)	1.3 fold enrichment (6-mer frequency, TF over GST control)	1.2 fold enrichment (6-mer frequency, TF over GST control)	1.29 fold enrichment (6-mer frequency, TF over GST control)	1.28 fold enrichment (6-mer frequency, TF over GST control)	1.17 fold enrichment (6-mer frequency, TF over GST control)	1.28 fold enrichment (6-mer frequency, TF over GST control)	1.22 fold enrichment (6-mer frequency, TF over GST control)
TTGTGT	1.25 fold enrichment (6-mer frequency, TF over GST control)	1.28 fold enrichment (6-mer frequency, TF over GST control)	1.15 fold enrichment (6-mer frequency, TF over GST control)	1.12 fold enrichment (6-mer frequency, TF over GST control)	1.18 fold enrichment (6-mer frequency, TF over GST control)	1.08 fold enrichment (6-mer frequency, TF over GST control)	1.09 fold enrichment (6-mer frequency, TF over GST control)	1.25 fold enrichment (6-mer frequency, TF over GST control)	1.22 fold enrichment (6-mer frequency, TF over GST control)

— PMC7862700, “An all-to-all approach to the identification of sequence-specific readers for epigenetic DNA modifications on cytosine”
